This is a sample that favours compounds with a hit; in the whole collection about 1.8% have one here.
GLP1R ag – qHTS of GLP-1 Receptor Agonists | HEK293 GLP-1R CRE-luciferase, luminescence, 4-6 h; cells express a hypersensitive GLP-1R form | 0.007% of 380,000 active | Potency, µM (doses to about 45.6 µM), for inactives: at the highest dose activation, most hits filed as activators | Glucagon-like peptide 1 receptor (Homo sapiens), P43220; further: potency means the concentration at half of the fitted maximal effect; % of control where 0% means no effect
Target sequence (P43220 whole entry, looked up): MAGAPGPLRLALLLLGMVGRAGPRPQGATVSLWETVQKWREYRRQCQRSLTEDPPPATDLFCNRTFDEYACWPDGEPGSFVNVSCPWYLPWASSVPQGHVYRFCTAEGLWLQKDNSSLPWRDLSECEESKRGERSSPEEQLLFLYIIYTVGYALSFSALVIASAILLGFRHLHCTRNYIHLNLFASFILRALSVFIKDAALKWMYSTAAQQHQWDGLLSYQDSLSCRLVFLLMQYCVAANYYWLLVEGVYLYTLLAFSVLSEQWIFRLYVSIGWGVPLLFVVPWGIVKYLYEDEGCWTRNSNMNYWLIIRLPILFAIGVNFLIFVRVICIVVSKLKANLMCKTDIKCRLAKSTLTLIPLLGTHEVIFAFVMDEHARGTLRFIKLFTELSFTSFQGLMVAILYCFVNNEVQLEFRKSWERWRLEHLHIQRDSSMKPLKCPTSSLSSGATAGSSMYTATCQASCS
TSHR antag – Antagonists of the Thyroid Stimulating Hormone Receptor: HTS campaign | Thyrotropin receptor (Homo sapiens), P16473 | TSHR-expressing cells, TSH-stimulated cAMP HTRF, 2 h; active compounds read low | activity change, negative = inhibition, % at 11.5 µM | 0.2% of 330,000 active | AID 504810, 2011;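 active means activity change below a set negative limit, meaning inhibition stronger than a set level, cut at about -70% in these data; inconclusive means activity change between two set negative limits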; further: on the % scale 0 is the no-effect control and ±100 the full control effect
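Read-out is FRET at 665 nm (cryptate excitation 337 nm) from a cryptate-tagged anti-cAMP antibody, competed by cell cAMP against cAMP-d2. Compounds are tested on freshly harvested TSHR cells challenged with 4nM TSH (EC80) for 2 hours at 37 deg C.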
GLP-1R inv ag – qHTS of GLP-1 Receptor Inverse Agonists (Inhibition Mode). 1.6% of 410,000 active. AID 624417, 2012. Glucagon-like peptide 1 receptor (Homo sapiens), P43220. Potency, µM (doses to about 38.3 µM), inactives show top-dose activity change, negative = inhibition, usual class: inhibitors. HEK293 GLP-1R CRE-luciferase, luminescence, 24 h; GLP-1R form is constitutively active; further: potency means the concentration at half of the fitted maximal effect; on the % scale 0 is the no-effect control and ±100 the full control effect; nearly all actives have a fitted effect of over 55% in size
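Readout was luciferase luminescence, measured 12 min after detection reagent at room temperature. Beforehand, GLP-1R reporter HEK293 cells had sat 12 h, then received compounds for 24 hr at 37 deg C.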
HEK293 tox – qHTS of GLP-1 Receptor Inverse Agonists: Cytotox Screen; HEK293 cAMP-luciferase reporter cells, luminescence, 24 h; Potency, µM (top dose mostly 38.3 µM), for the others: at the highest dose activity change, negative = inhibition, hits mostly inhibitors; 0.13% of 410,000 active;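 further: loss of luciferase light is scored as toxicity; potency means the concentration at half of the fitted maximal effect; on the % scale 0 is the no-effect control and ±100 the full control effect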
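Compound-treated cells are incubated 24 hr at 37 deg C under 5% CO2 after a 12 hour attachment period, then luciferase detection reagent is added and luminescence is measured following 12 min at room temperature; lowered signal indicates toxicity.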
PTHR1 ag – qHTS for PTHR1 Agonists: Primary Screen | Parathyroid hormone/parathyroid hormone-related peptide receptor (Homo sapiens), Q03431 | HEK293 GP2 PTHR1 cells, GloSensor cAMP luminescence, 1 h | Potency, µM (doses to about 115 µM), without a hit: at the highest dose activation, actives largely listed as activators | 0.075% of 410,000 active; further: potency means the concentration at half of the fitted maximal effect; nearly all actives have a fitted effect of over 55% in size
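HEK-293-derived GP2 cells expressing PTHR1 and a GloSensor cAMP reporter, 3,000/well, plated overnight, given luciferin plus IBMX (each 0.5 mM as added) for 1 h at 37 °C, then compound for 1 h at 37 °C. Luminescence was read after 15 min at room temperature.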
Active calls of the source: *; i = inactive; ? = inconclusive; . = no result shown; [ ] = another dose, or the depositor's remark. Unless noted, the call rests on the fitted dose curve; in most records, active means well fitted curve in the direction sought with a large enough effect; inconclusive means small, poorly fitted or top-dose-only effect, or another doubt; inactive means no such curve, though single readings can be large; an effect the other way counts as inactive or inconclusive.

SMILES | GLP1R ag | TSHR antag | GLP-1R inv ag | HEK293 tox | PTHR1 ag
COc1cccc(NC(=O)COC(=O)c2c3c(nc4ccccc24)CCC(C)C3)c1 (centres undefined) | -20.0% | -9.7 | 5.01µM* | ? | ?
CN(C)c1ccc(N=Cc2ccco2)cc1 | -5.5% | -74.2* | -8.8% | -18.0% | -21.0%
Cc1cc(NC2CCCCC2)nc(NCc2ccccc2)n1 | 11.0% | 1.4 | 10µM* | ? | -10.2%
CC1CCN(S(=O)(=O)c2ccc3c(c2)N(CC(=O)Nc2ccc(F)c(Cl)c2)C(=O)CO3)CC1 | . | . | ? | -7.0% | -22.8%
COC(=O)c1cc(Cl)ccc1NC(=O)CSc1ncc(S(=O)(=O)c2ccc(Br)cc2)c(=O)[nH]1 | -5.5% | . | -1.4% | 1.8% | -10.6%
COc1ccc(O)c(C2Nc3ccccc3-n3c(-c4ccccc4)c4c(=O)n(C)c(=O)n(C)c4c32)c1 (centres undefined) | . | . | 3.3% | 21.3% | -29.7%
CN1C2CCC1CC(OC(=O)C(O)c1ccccc1)C2 (centres undefined) | . | -7.9 | . | . | .
Cc1ccccc1C(=O)N1CCC(C(=O)Nc2nccs2)CC1 | 3.2% | 5.4 | -10.0% | -16.5% | i
CCCCOc1ccc(NC(=O)CSc2cccc3cccnc23)cc1 | 26.6% | 5.2 | 2.82µM* | ? | -10.9%
Cc1ccc([N+](=O)[O-])cc1N=C(c1cccc(Br)c1)N1CCOCC1 | 5.5% | -5.2 | 7.94µM* | -4.6% | -7.7%[57.5 µM]
Cc1ccc(-c2c3c(=O)n(C)c(=O)n(C)c3c3n2-c2ccccc2NC3c2ccc(C)cc2O)cc1 (centres undefined) | . | . | 10µM* | -13.8% | -20.1%
Cc1ccc(S(=O)(=O)N2[C@@H](c3ccccc3)C(C(=O)O)=CC[C@H]2c2ccc(Cl)c(Cl)c2)cc1 | -2.8% | -11.3 | ? | ? | -9.1%
O=C(Nc1ccc(Cn2cccn2)cc1)c1ccc(COc2cccc(Br)c2)cc1 | 0.5% | -17.8 | 5.01µM* | -3.3% | -46.8%[57.5 µM]
Cc1ccc(S(=O)(=O)N2CCCCC2)cc1NC(=O)c1ccco1 | -6.1% | . | -0.1% | -9.9% | -9.1%
CC(=O)N1CCCc2cc(S(=O)(=O)N(C)CC(=O)Nc3ccc(C)cc3C)ccc21 | . | . | -11.3% | 4.0% | -33.2%
CCCCOc1ccc(CNC(=O)C2COc3ccc(OC)cc3C2)cc1 (centres undefined) | . | . | 8.5% | 8.4% | -17.6%
Cc1cc(-c2csc3ncnc(N4CCN(C)CC4)c23)cc(C)c1C | 13.6% | -5.6 | ? | 0.8% | -0.9%
O=C(NCC(c1cccnc1)N1CCc2ccccc21)C(=O)Nc1ccccc1F (centres undefined) | . | . | ? | 17.1% | ?
CCCn1c(C(C)Nc2nc(-c3cccc(Br)c3)cs2)nc2ccccc21 (centres undefined) | 15.3% | -0.8 | ? | -24.5% | 0.1%
C=C(C)c1cccc(C(C)(C)NC(=O)Nc2nnc(C(C)C)s2)c1 | 9.3% | 3.7 | 10µM* | 7.9% | i
COc1ccc(C(=O)NCC(c2ccco2)N2CCc3ccccc32)c(OC)c1 (centres undefined) | 17.4% | 1.5 | 8.91µM* | -2.3% | -4.9%
CCN(CC)c1ccc(C(=C2C=CC(=[N+](CC)CC)C=C2)c2ccc(N(CC)CC)cc2)cc1 | -4.0% | . | ? | ? | -16.7%
Cc1cccc(Cc2c(C)nc3nc(SCc4ccccc4F)nn3c2C)c1 | . | . | -5.5% | -5.6% | i
O=C(Nc1cc(F)ccc1F)c1ccc2c(c1)nnn2C1CCCC1 | . | . | -0.3% | -17.5% | -20.6%
O=C1C=CC(=O)N1CCNc1ncc(C(F)(F)F)cc1Cl | 5.9% | -31.6 | 11.2µM* | ? | -29.5%
SMILES | GLP1R ag | TSHR antag | GLP-1R inv ag | HEK293 tox | PTHR1 ag
COc1cc2c3c(cccc3c1)C(=O)N(CCN1CCCC1)C2=O | -8.5% | . | 4.47µM* | -7.9% | i
Cc1ccc(NC(=O)c2sc3nc(C)nc(N4CCN(c5ccccn5)CC4)c3c2C)c(C)c1 | -0.8% | -16.1 | 11.2µM* | -25.3% | -14.4%
C=CCC[C@H](Cc1ccc(F)cc1)C(=O)OC[C@@H](NC(=O)[C@@H](CC=C)CC(=O)N[C@@H](CO)Cc1ccccc1)C(C)(C)C | -3.9% | -19.7 | ? | ? | -2.2%
COC(=O)C1CCN(C(=O)COc2ccc(N(C)S(=O)(=O)c3ccc(C)cc3)cc2)CC1 | -8.1% | -14.1 | 11.7% | -0.5% | i
Cc1ccc(S(=O)(=O)N(CC(O)Cn2c3ccccc3c3ccccc32)c2cccc(C(=O)NCCO)c2)cc1 (centres undefined) | -0.6% | . | 12.6µM* | -22.3% | i
CCc1ccccc1NC(=O)c1cc(S(=O)(=O)N2CCc3ccccc32)ccc1F | . | . | ? | 3.0% | -1.5%
CCOc1ccc(-c2cc(C(=O)N3CCN(c4cccc(C)c4)C(C)C3)c3ccccc3n2)cc1 (centres undefined) | . | . | 5.01µM* | -15.4% | -24.0%
O=C1c2cccc(O)c2C(=O)c2c(O)cccc21 | 2.3% | -6.0 | . | . | .
O=C(COc1ccccc1F)Nc1ccc2nc(SCC(=O)N3CCCC3)sc2c1 | . | . | -2.0% | -14.5% | -20.4%
Cc1ccc2c(c1)c1c(c(=O)n(-c3ccccc3C)c(=O)n1CC(=O)NCCC1=CCCCC1)n2C | -1.2% | . | 2.3% | 0.1% | i
O=C(C1=C[C@H](c2ccc(C(F)(F)F)cc2)C[C@H](OCc2ccc(CO)cc2)O1)N1CCN(Cc2ccc3c(c2)OCO3)CC1 | -0.8% | 5.6 | 10µM* | -11.1% | -13.4%
COc1cc(OC)c(NC(=O)N2CCc3c([nH]c4ccccc34)C2c2ccccc2F)cc1Cl (centres undefined) | . | . | -36.9% | -0.8% | 8.2%
CN(CCCNC(=O)C1CCC(CNS(=O)(=O)c2ccccc2)CC1)Cc1ccccc1 (centres undefined) | 8.8% | 11.1 | 3.55µM* | -0.5% | i
Cc1ccc(CCNC(=O)c2oc(=O)c3ccccc3c2-c2ccc(C)cc2)cc1 | -1.8% | . | ? | 0.4% | i
O=C(C1CC1)N1CCc2cc(Br)cc(S(=O)(=O)N3CCCCCC3)c21 | 23.5% | -12.4 | 0.0% | -6.6% | i
CCN1CCN(c2ccc(NC(=O)c3ccc4c(c3)OCCO4)cc2C)CC1 | 6.6% | -10.3 | 6.31µM* | -4.7% | -18.8%
CSc1cccc(Nc2cc(C(=O)NCCc3ccc(Cl)cc3)c3ccccc3n2)c1 | -14.6% | . | 5.01µM* | 3.7% | 18.0%
Cc1c(Cl)cccc1NC(=O)N1CCCN(c2nc(-c3ccccc3)ns2)CC1 | 5.6% | -30.9 | 5.01µM* | -4.6% | -20.9%

High-throughput results from PubChem BioAssay.
